Structures are written as SMILES. Hit rate of the full screen: of about 410,000 compounds, about 6,400 (1.6%) were called active. Entries that show only a call come without a potency. Inconclusive results (about 20%) are left out. Many of the other results were omitted from the sample, so actives are more common in it than they were. Unmarked numbers belong to inactive results. Calls follow the shape of the dose curve; as a rule, active = well fitted inhibition curve with a large enough effect; inconclusive = small, poorly fitted or top-dose-only effect; inactive = no such curve, though single readings can be large or run the other way.
Potency is read from the fitted curve at half-maximal effect.

Chain of Glucagon-like peptide 1 receptor (Homo sapiens) (P43220 whole entry, looked up): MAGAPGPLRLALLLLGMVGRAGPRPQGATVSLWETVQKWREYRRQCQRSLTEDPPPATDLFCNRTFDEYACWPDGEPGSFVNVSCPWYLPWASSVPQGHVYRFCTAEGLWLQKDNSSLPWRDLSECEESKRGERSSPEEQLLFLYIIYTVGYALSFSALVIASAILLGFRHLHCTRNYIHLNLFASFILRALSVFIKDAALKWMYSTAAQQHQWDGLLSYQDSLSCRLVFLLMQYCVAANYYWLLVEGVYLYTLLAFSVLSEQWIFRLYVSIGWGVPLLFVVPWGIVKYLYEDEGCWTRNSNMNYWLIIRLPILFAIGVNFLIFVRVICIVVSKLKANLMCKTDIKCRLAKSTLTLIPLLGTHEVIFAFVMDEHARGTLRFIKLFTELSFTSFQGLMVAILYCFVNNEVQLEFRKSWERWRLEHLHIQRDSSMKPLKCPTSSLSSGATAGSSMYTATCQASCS

This assay has as its target Glucagon-like peptide 1 receptor (Homo sapiens) (UniProt P43220). In words: qHTS of GLP-1 Receptor Inverse Agonists (Inhibition Mode). Also: nearly all actives have a fitted effect of over 55% in size. The note with it: HEK293 GLP-1R CRE-luciferase, luminescence, 24 h, GLP-1R form is constitutively active; series mostly up to 38.3 µM. An outline of the steps:
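Inverse agonism was detected as reduced cAMP-driven luciferase luminescence after 24 h compound treatment. The cells were HEK293 clones expressing constitutively active human GLP-1R with the reporter. Reporter-only and GPR119 cell lines served as counterscreen controls.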
In general terms: qHTS replaces the single test concentration by a dilution series.
In the case of `Cc1nc(NC(=O)C23CCC(C)(C(=O)O2)C3(C)C)sc1C` (stereo unspecified), the Potency entry is “inactive”.

In the case of `O=C(NC1(C(F)(F)F)N=C(c2ccccc2)N(C2CCCCC2)C1=O)c1ccccc1F` (stereo unspecified), the Potency is 11.2 µM (active).

On to `C[C@H](CO)N1C[C@H](C)[C@@H](CN(C)S(=O)(=O)c2ccc(Oc3ccccc3)cc2)OCc2cn(nn2)CCCC1=O`, for which the Potency result is “inactive”.

In the case of `CCCCCCCC(=O)NC(Nc1ccccc1OC)C(Cl)(Cl)Cl` (stereo unspecified), the Potency was 6.31 µM (active).

As to `CCN(CC)CCNC(=O)c1ccc(NC(=O)c2cc(-c3ccncc3)nc3ccccc23)cc1`, the Potency is 12.6 µM (active).

As to `Cn1nc(N)c2ncc(C(Cl)(Cl)Cl)nc21`, the Potency entry is “inactive”.

On to `O=C(NCc1ccc(F)cc1)c1cc(C2CCCCN2C(=O)c2ccccn2)on1` (stereo unspecified), for which the Potency result was “inactive”.

Regarding `O=C(NCc1nnnn1-c1ccc(Cl)cc1)c1ccc2c(c1)OCO2`, the Potency result was “inactive”.

For the compound `CC(C)CCC(=O)Nc1cc(S(=O)(=O)N2CCOCC2)ccc1N1CCCC1`, the Potency entry was “inactive”.

`Cc1cc(C)c(NC(=O)C[N+](C)(C)CC(O)COc2cccc3ccccc23)c(C)c1` (stereo unspecified): the Potency entry is “inactive”.

Regarding `COC(=O)C1(C(=O)OC)C/C=C\CN(S(=O)(=O)c2ccccc2[N+](=O)[O-])CCC1`, the Potency entry was “inactive”.

`Cc1cccc2nc(-c3ccc(Cl)s3)c(Nc3ccc4c(c3)OCCO4)n12`: the Potency was 10 µM (active).

In the case of `C[C@H](NC(=O)OC(C)(C)C)c1nnc(SCC(=O)Nc2ccc(Br)cc2)o1`, the Potency entry is “inactive”.

As for `Cc1cccc(S(=O)(=O)N(C)C[C@H]2OCc3cnnn3CCCC(=O)N([C@@H](C)CO)C[C@H]2C)c1`, the Potency result is “inactive”.

Take `c1ccc(C[C@H]2CNCCN2CCC23CC4CC(CC(C4)C2)C3)cc1`: the Potency is 10 µM (active).

For the compound `CSc1ncnc2c1ncn2CCCNCC(C)c1ccccc1` (stereo unspecified), the Potency entry was “inactive”.

For the compound `CC1(C(=O)NS(=O)(=O)Cc2cccc(Cl)c2)CCN1C(=O)Cc1ccccc1` (stereo unspecified), the Potency result was “inactive”.

As to `COc1ccc(C(CNC(=O)COc2ccccc2OC)N2CCCCC2)cc1` (stereo unspecified), the Potency entry is “inactive”.

As for `CC1(C(=O)NS(=O)(=O)c2ccccc2)CCN1C(=O)c1ccccc1` (stereo unspecified), the Potency entry is “inactive”.

On to `Oc1ccc2nc(Cc3ccccc3)[nH]c2c1`, for which the Potency entry is “inactive”.

As to `CCc1cccc(NC(=O)CN(c2ccc(C)c(C)c2)S(=O)(=O)c2ccsc2C(=O)OC)c1`, the Potency result is “inactive”.

On to `COC(=O)c1ccc(CN2C(=O)NC(c3ccccc3)(c3ccccc3)C2=O)o1`, for which the Potency result was “inactive”.

Consider `CCOc1ccc(NC(=O)c2cn(C3CCCCC3)c(=O)c3c2c2ccccc2n3C)cc1`, for which the Potency result was “inactive”.

As for `O=C(NCCO)c1cccc(-c2cccc3nccn23)c1`, the Potency result was “inactive”.

Consider `CCn1c(SCC(=O)NC2CCCC2)nnc1-c1ccoc1C`, for which the Potency entry is “inactive”.

On to `COc1cc2c(=O)n(C)c3ccccc3c2cc1OC`, for which the Potency entry is “inactive”.

Turning to `CCN(CC)CCCNC(=O)c1cn(C)c2ccc(S(=O)(=O)N(C)C3CCCCC3)cc2c1=O`, the Potency entry was “inactive”.

As for `Nc1nonc1-n1nnc(C(=O)N/N=C/c2c[nH]c3ccccc23)c1-c1ccccc1`, the Potency is 12.6 µM (active).

As for `O=C(CN1CCN(Cc2ccc(Cl)cc2)C1=O)NCc1ccc(F)cc1`, the Potency entry is “inactive”.

Regarding `CCCCn1nnnc1C(c1cccc(OC)c1OC)N1CCN(C/C=C/c2ccccc2)CC1` (stereo unspecified), the Potency result is “inactive”.

For `CCOCCCNCc1cc(Br)ccc1OCC`, the Potency result is “inactive”.

On to `Cc1cc(Br)cn2c(Cc3ccccc3C(F)(F)F)c(-c3ccc(Cl)cc3)nc12`, for which the Potency entry was “inactive”.

With `CSc1ccc(CCNC(=O)CS(=O)(=O)Cc2nc(-c3ccccc3F)oc2C)cc1`, the Potency entry was “inactive”.

`CCCNC(=O)c1cc2c(c(-c3cccc(-c4ccc(C#N)cc4)c3)n1)[C@@H](CCO)N(C(=O)CC)C2`: the Potency result is “inactive”.

For the compound `N#C/C(=C\c1ccc(-c2cccc([N+](=O)[O-])c2)o1)C(=O)NCCN1CCOCC1`, the activity change, negative = inhibition was 31.2% [at 7.66 µM].

On to `CC1(C(=O)Nc2cccc(Oc3ccccc3)c2)CCN1Cc1ccccc1Cl` (stereo unspecified), for which the Potency was 10 µM (active).

For the compound `O=C1CCC(=O)N1CCC(=O)N(C(=O)NC1CCCCC1)C1CCCCC1`, the Potency result was “inactive”.

In the case of `COc1ccc(C(C)C)cc1-c1ccc2nncn2c1`, the Potency entry was “inactive”.

Take `COc1ccc(OC)c(NC(=O)C2CCCN2S(=O)(=O)c2ccc3c(c2)CC(C)N3C(C)=O)c1` (stereo unspecified): the Potency entry is “inactive”.

`O=C(NNC(=O)C1CCC1)c1ccccc1`: the Potency result is “inactive”.

`CC1(C(=O)NS(=O)(=O)c2cccc(OC(F)F)c2)CCN1C(=O)C1CC1` (stereo unspecified): the Potency entry was “inactive”.

`CCN([C@H](CO)C(C)C)S(=O)(=O)c1ccccc1Br`: the Potency entry is “inactive”.

On to `COCCOCCn1cnc2ccccc21`, for which the Potency result is “inactive”.

With `Nc1nc2ncccn2c1-c1ccccc1`, the Potency result was “inactive”.

For `Cc1cccc(N2CCN(Cc3nc(C4CC4)no3)CC2)n1`, the Potency result is “inactive”.

Consider `Cc1nc2ccccn2c(=O)c1NC(=O)c1ccc(Br)o1`, for which the Potency result was “inactive”.

As to `CCOc1ccc(CCN2C(=O)C(=O)N([C@@H](Cc3ccc(O)cc3)CN3CCC[C@H]3CN3C(=O)C(=O)NC[C@@H]3CC(C)C)C[C@@H]2Cc2ccccc2)cc1`, the Potency entry is “inactive”.

For the compound `CC(=O)OC[C@@H]1CN(Cc2ccccc2)C[C@H](n2cnc3c(NCc4ccco4)ncnc32)O1`, the Potency entry is “inactive”.

For `O=C(NC1(C(F)(F)F)NC(=O)N(C2CCCCC2)C1=O)c1ccco1` (stereo unspecified), the Potency result was “inactive”.

With `CCc1nc2c(OCCOc3ccccc3)cccn2c1N(C)C(=O)c1ccccc1F`, the Potency entry was “inactive”.

In the case of `CCCCN(CC)CCCNC(=O)CS(=O)(=O)Cc1nc(-c2cccc(OC)c2)oc1C`, the Potency entry is “inactive”.

In the case of `COc1ccccc1C(=O)NC(=S)Nc1ccc(N2CCOCC2)cc1`, the Potency entry is “inactive”.

Take `Cc1cc(Br)cn2c(Cc3ccccc3C(F)(F)F)c(C3CCCCC3)nc12`: the Potency entry was “inactive”.

For the compound `CS(=O)(=O)N1CCCCC1c1cc(C(=O)NCc2ccccc2)no1` (stereo unspecified), the Potency result is “inactive”.

Turning to `CN1CCN(C2Cc3ccc(Cl)cc3Sc3ccc(F)cc32)CC1` (stereo unspecified), the Potency is 8.91 µM (active).

For `Cc1c(NC(=O)CSc2nnnn2-c2ccc(C(=O)O)cc2)c(=O)n(-c2ccccc2)n1C`, the Potency entry was “inactive”.

Regarding `CC(C)CCNC(=O)c1[nH]c(C(F)(F)F)nc1-c1ccccc1`, the Potency result is “inactive”.

Take `CN(CCO)C(=O)c1nc[nH]c1C(=O)N(C)Cc1ccccc1`: the Potency entry is “inactive”.

With `COc1ccc(CCC(=O)NCCc2csc(-c3ccc(Cl)cc3)n2)cc1`, the Potency is 10 µM (active).

Take `CCCCCCCCN1C(=O)[C@H](CC(=O)NCC23CC4CC(CC(C4)C2)C3)C[C@@]2(C(=O)OC)CCCCC=C12`: the Potency entry was “inactive”.

On to `FC(F)Oc1ccccc1C1CC(c2ccc(Br)s2)Nc2ncnn21` (stereo unspecified), for which the Potency is 7.94 µM (active).

As for `Cc1cc(C(=O)N/N=C\C(Br)=C\c2ccccc2)c(C)o1`, the activity change, negative = inhibition was 5.04% [at 7.66 µM].

Take `COc1ccc(-n2nnnc2-c2nc3ccccc3s2)cc1`: the Potency result was “inactive”.

On to `O=[N+]([O-])c1ccc(N2CCN(S(=O)(=O)c3ccccc3)CC2)cc1N1CCc2ccccc2C1`, for which the Potency entry is “inactive”.

As to `OCCN1CCN(c2nnc(-c3ccccc3)c3ccccc23)CC1`, the Potency entry is “inactive”.

Take `COCCNc1ncnc2c1ncn2[C@H]1CN(CCN2CCOCC2)C[C@@H](CO)O1`: the Potency result was “inactive”.

Source of the values: PubChem BioAssay AID624417 (National Center for Advancing Translational Sciences (NCATS), 2012).
